Experimental data: PubChem BioAssay (Tox21)
Inconclusive results are not listed. Active and inactive are the calls of the source. Unless noted, calls come from the whole dose curve; as a rule, active = well fitted curve in the direction sought with a large enough effect in the repeat runs; inconclusive = weak or mixed curves; inactive = no such curve, though single readings can be large; an effect the other way counts as inactive or inconclusive.

Assays:
[1] = A CellTox Green Cytotoxicity Assay to monitor cytotoxicity in HEK293 cells - 32 hour (AID 1224881); note: nearly all actives have a fitted effect of over 40% in size
Procedure, shortened: (§1)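 Dead-cell fluorescence measured kinetically: asymmetric cyanine dye, HEK293, 600 cells/well, 5 h settle, 23 nL cpd/DMSO, 37 C, reads 0–40 h every 8 h.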

[2] = A CellTox Green Cytotoxicity Assay to monitor cytotoxicity in HepG2 cells - 0 hour (AID 1224882); note: nearly all actives have a fitted effect of over 35% in size
Procedure, shortened: (§2)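 First, HepG2 cells (600/well) mixed with reagent were plated; second, after 5 h at 37 C they received compounds via pintool; third, fluorescence was measured at 0 h through 40 h at 8 h intervals.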

[3] = A CellTox Green Cytotoxicity Assay to monitor cytotoxicity in HepG2 cells - 32 hour (AID 1224883); note: nearly all actives have a fitted effect of over 50% in size
Procedure, shortened: as §2

[4] = A CellTox Green Cytotoxicity Assay to monitor cytotoxicity in HEK293 cells - 8 hour (AID 1224884); note: nearly all actives have a fitted effect of over 35% in size
Procedure, shortened: as §1

[5] = qHTS RealTime-Glo MT Cell Viability Assay in HEK293 cells - 24 hour (AID 1224886); note: top concentration of the series differs between compounds; nearly all actives have a fitted effect of over 50% in size
Procedure, shortened: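 Luminescence generated by NanoLuc from substrate produced by living HEK293 cells served as the viability signal. Each value reflects the reading at its stated time point during continuous 40 h compound exposure at 37 C.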

[6] = qHTS RealTime-Glo MT Cell Viability Assay in HEK293 cells - 8 hour (AID 1224887); note: top concentration of the series differs between compounds; nearly all actives have a fitted effect of over 50% in size
Procedure, shortened: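 600 HEK293 cells per well, dispensed already mixed with RealTime-Glo MT reagents. Compound dosing came 5 h later. The same wells were read for luminescence at 0, 8, 16, 24, 32 and 40 h of exposure at 37 C.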

[7] = A CellTox Green Cytotoxicity Assay to monitor cytotoxicity in HEK293 cells - 16 hour (AID 1224888); note: nearly all actives have a fitted effect of over 35% in size
Procedure, shortened: as §1

[8] = qHTS RealTime-Glo MT Cell Viability Assay in HepG2 cells - 0 hour (AID 1224889); note: nearly all actives have a fitted effect of over 50% in size
Procedure, shortened: (§3)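 Tox21 10K library screened in qHTS format on HepG2 cells carrying RealTime-Glo reagents. Compounds were added after a 5 h preincubation, and the luminescent signal from continuous culture was measured repeatedly during 40 h treatment.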

[9] = A CellTox Green Cytotoxicity Assay to monitor cytotoxicity in HepG2 cells - 8 hour (AID 1224890); note: nearly all actives have a fitted effect of over 45% in size
Procedure, shortened: as §2

[10] = qHTS assay to identify small molecule antagonists of the estrogen receptor alpha (ER-alpha) signaling pathway using the BG1 cell line in the presence of 0.1 nM 17-beta-estradiol - cell viability counter screen (AID 1259241); note: nearly all actives have a fitted effect of over 40% in size
Procedure, shortened: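 Following 5 days in phenol red-free medium with charcoal-stripped serum, VM7Luc4E2 cells received test compounds alongside 0.1 nM 17beta-estradiol (final) at 37C for 22 hr. Live cells were then quantified via protease-substrate fluorescence.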

[11] = qHTS assay to identify small molecule antagonists of the androgen receptor (AR) signaling pathway using the MDA cell line in the presence of 0.5 nM R1881 - cell viability counter screen (AID 1259242); note: nearly all actives have a fitted effect of over 45% in size
Procedure, shortened: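 qHTS format. MDA-kb2 (MMTV-luc, AR/GR responsive) + cpd + 0.5 nM R1881 final, 16 hr 37C/0% CO2 → CellTiter-Fluor 30 min → fluorescence intensity.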

[12] = qHTS assay to identify small molecule HDAC inhibitors (AID 1259364);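 note: wild-type HCT-116 cells with endogenous class I/II HDAC activity; top concentration of the series differs between compounds; nearly all actives have a fitted effect of over 45% in size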
Procedure, shortened: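 Quantitative high-throughput format: overnight-seeded HCT-116 cells got compounds for 2 hr at 37C; HDAC-Glo I/II reagent added, 30 min RT, luminescence measured.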

[13] = qHTS assay to identify small molecule HDAC inhibitors - cell viability counter screen (AID 1259365)
Procedure, shortened: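 HCT-116 wild-type, overnight attachment; 2hr drug exposure, 37C; CellTiter-Glo luminescent ATP readout after 30min RT.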

[14] = qHTS assay to identify small molecule agonists of the sonic hedgehog signaling (Shh) pathway - cell viability counter screen (AID 1259366); note: nearly all actives have a fitted effect of over 50% in size
Procedure, shortened: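 Compounds in DMSO were pin-transferred onto 3T3 Gli1-Luc cells that had settled 4hr; plates then stood 24hr at 37C and 5% CO2. One hour before the end, CellTiter-Fluor was added and fluorescence recorded.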

[15] = qHTS assay to identify small molecule antagonists of the sonic hedgehog signaling (Shh) pathway - cell viability counter screen (AID 1259367); note: nearly all actives have a fitted effect of over 55% in size
Procedure, shortened: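 Fluorescence read-out (CellTiter-Fluor, 1 hr at 37C) taken after 23 hr compound treatment of 3T3 Gli1-Luc cells stimulated with conditioned medium. Cells were seeded at 2,000 per well and pre-incubated 4 hr.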

[16] = qHTS assay to identify small molecule agonists of the sonic hedgehog signaling (Shh) pathway (AID 1259368; calls by dose curve;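 note: NIH/3T3-derived 3T3Gli1-Luc cells carrying a stable Gli1-driven firefly luciferase reporter; series mostly up to about 92 µM; nearly all actives have a fitted effect of over 15% in size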)
Procedure, shortened: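 Quantitative high-throughput format using a Gli1-driven firefly luciferase reporter line derived from NIH/3T3 cells. After a 24 hr compound treatment at 37 C and 5% CO2, luminescence reported Gli1 response element activity.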

[17] = biological target: Estrogen receptor (Homo sapiens) (UniProt P03372); experiment: qHTS assay to identify small molecule antagonists of the estrogen receptor alpha (ER-alpha) signaling pathway using the BG1 cell line in the presence of 0.1 nM 17-beta-estradiol (AID 1259244); note: nearly all actives have a fitted effect of over 50% in size
Procedure, shortened: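 Reporter is a stably transfected luciferase under four estrogen responsive elements in VM7Luc4E2 cells expressing native full-length ER-alpha; inhibition of 0.1 nM (final) 17beta-estradiol-driven signal over 22 h is read by luminescence.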

[18] = qHTS assay to identify small molecule phospholipidosis (PLD) inducers (AID 1259344; active = well fitted curve in the direction sought with a large enough effect; an effect the other way counts as inactive or inconclusive)
Procedure, shortened: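 Read-out is LipidTOX Red fluorescence (ex 595/em 615) imaged in HepG2 cells after 24 h compound exposure at 37 C, with Hoechst nuclear counterstain (ex 352/em 461) allowing per-cell normalisation.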

[19] = qHTS RealTime-Glo MT Cell Viability Assay in HepG2 cells - 16 hour (AID 1224885); note: nearly all actives have a fitted effect of over 50% in size
Procedure, shortened: as §3

[20] = biological target: Androgen receptor (Homo sapiens) (UniProt P10275); experiment: qHTS assay to identify small molecule antagonists of the androgen receptor (AR) signaling pathway using the MDA cell line in the presence of 0.5 nM R1881 (AID 1259243); note: nearly all actives have a fitted effect of over 50% in size
Procedure, shortened: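 Antagonist mode quantitative HTS in MDA-kb2 MMTV-luciferase cells, agonist R1881 at 0.5 nM final, 16 hr exposure at 37C and 0% CO2, luminescent detection.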

Measured: Potency

Chain of Androgen receptor (Homo sapiens) (P10275 whole entry, looked up): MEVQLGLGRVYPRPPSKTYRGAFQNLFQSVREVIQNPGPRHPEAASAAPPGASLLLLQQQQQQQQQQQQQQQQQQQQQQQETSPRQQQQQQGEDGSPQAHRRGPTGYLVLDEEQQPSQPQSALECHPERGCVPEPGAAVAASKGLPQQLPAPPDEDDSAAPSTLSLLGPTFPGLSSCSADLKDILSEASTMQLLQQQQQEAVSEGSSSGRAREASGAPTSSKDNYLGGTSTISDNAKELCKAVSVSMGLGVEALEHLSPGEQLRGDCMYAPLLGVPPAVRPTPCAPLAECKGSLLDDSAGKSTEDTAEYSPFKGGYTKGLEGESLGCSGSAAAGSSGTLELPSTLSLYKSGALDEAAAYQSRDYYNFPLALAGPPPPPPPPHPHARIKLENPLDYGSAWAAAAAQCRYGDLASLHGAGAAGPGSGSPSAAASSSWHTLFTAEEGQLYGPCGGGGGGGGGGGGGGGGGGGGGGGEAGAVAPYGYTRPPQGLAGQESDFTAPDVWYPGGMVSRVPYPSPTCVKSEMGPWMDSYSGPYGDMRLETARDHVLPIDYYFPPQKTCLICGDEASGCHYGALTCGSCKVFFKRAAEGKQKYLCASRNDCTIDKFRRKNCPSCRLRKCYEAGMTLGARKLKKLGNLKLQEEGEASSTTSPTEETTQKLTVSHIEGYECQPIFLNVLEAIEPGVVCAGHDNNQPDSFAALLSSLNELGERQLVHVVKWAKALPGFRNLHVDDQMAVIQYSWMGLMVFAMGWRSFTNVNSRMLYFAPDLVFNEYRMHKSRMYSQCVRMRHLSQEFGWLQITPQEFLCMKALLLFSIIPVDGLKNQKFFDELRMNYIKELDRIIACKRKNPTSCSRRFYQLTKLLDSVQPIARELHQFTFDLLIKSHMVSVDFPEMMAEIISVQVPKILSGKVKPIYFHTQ
Chain of Estrogen receptor (Homo sapiens) (P03372 whole entry, looked up): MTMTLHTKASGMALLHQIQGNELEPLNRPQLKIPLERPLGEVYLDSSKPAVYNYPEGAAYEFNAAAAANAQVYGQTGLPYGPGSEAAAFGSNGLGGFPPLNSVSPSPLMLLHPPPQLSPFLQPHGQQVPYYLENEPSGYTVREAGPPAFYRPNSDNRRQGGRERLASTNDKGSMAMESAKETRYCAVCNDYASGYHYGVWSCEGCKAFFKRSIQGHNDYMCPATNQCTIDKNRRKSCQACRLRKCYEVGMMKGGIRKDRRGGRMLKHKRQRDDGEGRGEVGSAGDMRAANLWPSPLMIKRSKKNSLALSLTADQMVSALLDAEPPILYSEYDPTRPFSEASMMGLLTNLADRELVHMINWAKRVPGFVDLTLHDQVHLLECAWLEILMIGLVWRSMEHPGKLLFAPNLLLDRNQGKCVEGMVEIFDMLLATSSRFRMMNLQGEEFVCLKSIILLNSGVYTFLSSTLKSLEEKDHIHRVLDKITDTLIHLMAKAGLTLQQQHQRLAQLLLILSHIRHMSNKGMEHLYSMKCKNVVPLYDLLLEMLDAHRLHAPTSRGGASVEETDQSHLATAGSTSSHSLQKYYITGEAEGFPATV

CC1CN1P(=O)(N1CC1C)N1CC1C (stereo unspecified)
inactive: [1] | [2] | [3] | [4] | [5] | [6] | [7] | [8] | [9] | [10] | [11] | [12] | [13] | [14] | [15] | [16]

COc1cc2c(cc1OC)[C@@]13CCN4CC5=CCO[C@H]6CC(=O)N2[C@H]1[C@H]6[C@H]5C[C@H]43
inactive: [1] | [2] | [3] | [4] | [5] | [6] | [7] | [8] | [10] | [11] | [17] | [18] | [13] | [16]

CN(N=O)C(N)=O
inactive: [1] | [2] | [3] | [4] | [5] | [6] | [7] | [8] | [9] | [10] | [11] | [14] | [15] | [16]

CC(C)CP(=S)(S)CC(C)C
inactive: [1] | [3] | [4] | [19] | [5] | [6] | [7] | [8] | [9] | [10] | [11] | [12] | [13] | [14] | [15] | [16]

CC(C(=O)c1ccccc1)N(C)C (stereo unspecified)
inactive: [1] | [3] | [4] | [19] | [5] | [6] | [7] | [9] | [10] | [20] | [17] | [14] | [15] | [16]

CC(COc1ccc(Oc2ccccc2)cc1)Oc1ccccn1 (stereo unspecified)
inactive: [1] | [2] | [3] | [4] | [7] | [9] | [10] | [11] | [20] | [13] | [14] | [16]

c1cc2c(c(N3CCNCC3)c1)OCCO2
inactive: [1] | [3] | [4] | [19] | [5] | [6] | [7] | [8] | [10] | [11] | [20] | [18] | [12] | [13] | [14] | [15]

Cc1cnc[nH]1
inactive: [1] | [2] | [3] | [4] | [6] | [8] | [9] | [10] | [11] | [20] | [12] | [13] | [14] | [15] | [16]

O=P(O)(Oc1ccccc1)Oc1ccccc1
inactive: [1] | [2] | [3] | [4] | [6] | [7] | [8] | [9] | [10] | [12] | [13] | [14] | [15] | [16]
